The panel holds about 83,000 compounds, 20% with a hit somewhere; the sample as a whole holds those more often.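 Compound tested at a single concentration for 48 hours in 96-well plates; a percent growth value below 10 was scored as active.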 Values without a mark were called inactive. Active and inactive are the calls of the source.

The subject of this test is HL-60(TB) leukemia. Nature of the test: NCI-60 one-dose screen, 48 h (100 = growth as untreated, 0 = no growth, -100 = all killed). The following applies: 10 µM unless noted.
`O=C(CSc1nc(-c2ccccc2)cn1-c1ccc(Cl)cc1)c1ccc([N+](=O)[O-])cc1`: the growth is 95.8%.

Take `CCCCN(CCC)CCCCCCCCCCN1CCCc2ccccc21`: the growth is 42.2%.

With `Clc1nc(Nc2ccccc2)nc(Nc2ccccc2)n1`, the growth is 65.6%.

Regarding `CC1=C[C@H]2c3c(c(O)c(O)c4oc(-c5ccccc5)cc(=O)c34)[C@H](c3cc(O)c(O)c4oc(-c5ccccc5)cc(=O)c34)[C@H]2C(C)(C)C1`, the growth was -30.1% (active).

Consider `COc1cccc2nc(Nc3ccc(NC(=O)c4ccc5ncccc5c4)cc3)ccc12`, for which the growth was 91%.

As for `COc1ccc2c(c1)C(=O)/C(=C/c1ncc([N+](=O)[O-])n1C)O2`, the growth was -7.47% (active).

With `COc1cc2nc(N3CCCC3)nc(NCC3CCCCC3)c2cc1OC`, the growth is -57.2% (active).

As for `CN(C)c1ccc2c(c1)OC(N)=C(C#N)C2c1ccc2c(c1)CCO2` (stereo not given), the growth was -1.56% (active).

On to `COc1cc(C(=O)/C=C/c2ccc3nc(-c4cc(F)cc(F)c4)sc3c2)cc(OC)c1OC`, for which the growth was 60.1%.

For the molecule `O=C(O)c1ccccc1Oc1cc(-c2ccco2)nc(OCCBr)n1`, the growth was 100%.

`C#CCOc1c(OC)cc(C(=O)/C(C)=C/c2cccc(N=[N+]=[N-])c2)cc1OC`: the growth is 1.17% (active).

With `COc1cc(/C=C/C(=O)c2ccc(NC(=O)CN3CCN(c4cc5c(cc4F)c(=O)c(C(=O)O)cn5C4CC4)CC3)cc2)cc(OC)c1OC`, the growth was -33.7% (active).

As to `Cc1nc(Cl)c2c(n1)N(C)c1ccc(Cl)cc1C(C)C2` (stereo not given), the growth was 72.2%.

`COc1ccc(CNc2nc3ccccc3c3c(=O)c4ccccc4sc23)cc1OC`: the growth was 98.9%.

For the molecule `Cc1cc(-c2ccc(N=Nc3c(S(=O)(=O)O)cc4cc(S(=O)(=O)O)cc(O)c4c3O)c(C)c2)ccc1N=Nc1c(S(=O)(=O)O)cc2cc(S(=O)(=O)O)cc(O)c2c1O`, the growth is 119%.

Regarding `Cc1cc(F)ccc1S(=O)(=O)Nc1cc(-c2c(O)ccc3ccccc23)c(O)c2ccccc12`, the growth was -10.8% (active).

Consider `CN(C)c1ccc(O)c2c1CC1CC3C(N(C)C)C(=O)C(C(N)=O)=C(O)C3(O)C(=O)C1=C2O` (stereo not given), for which the growth was 51.3%.

With `CNCCCNc1ccnc2cc(Cl)ccc12`, the growth was -25% (active).

In the case of `CCOc1ccc2c(c1)CN(Cc1ccc(Cl)cc1)CO2`, the growth is 94.9%.

As for `Cc1nn2c(-c3nc4ccc(Cl)cc4[nH]3)c(-c3ccc(F)cc3)nc2s1`, the growth is 117%.

Regarding `CN(C)C[C@@H]1CCn2cc(c3ccccc32)C2=C(C(=O)NC2=O)c2cn(c3ccccc23)CCO1`, the growth is -23.5% (active).

For `O=[N+]([O-])c1cccc(-c2nc3sccn3c2-c2ccnc(NCCNS(=O)(=O)c3ccc(C(F)(F)F)cc3)n2)c1`, the growth is 16%.

For the molecule `O=C(C[C@@H](C(=O)NCc1cccc(C(F)(F)F)c1)N1C(=O)[C@@H](N2C(=O)OC[C@@H]2c2ccccc2)[C@H]1/C=C/c1ccccc1)NC1CCN(Cc2ccccc2)CC1`, the growth was 55.3%.

For `O=C1/C(=C/c2cc(F)cc(F)c2)Cc2cc(F)cc(F)c21`, the growth was 122%.

As to `O=C(Nc1ccccc1O)c1ccc(Oc2cccc(C(=O)Nc3ccccc3O)c2)cc1`, the growth is -40.4% (active).

Turning to `COc1cc2nc(Cl)nc(Nc3cccc(C(=O)/C=C/c4ccccc4)c3)c2cc1OC`, the growth is 70.1%.

Consider `CC(Cc1nnc(SCC(=O)Nc2ccc(I)cc2)n1N)c1ccccc1` (stereo not given), for which the growth is 158%.

Take `COc1ccc(/C=C/c2c(C(=O)/C=C/c3ccc(Cl)cc3)c(C)nc3ccccc23)cc1`: the growth is 10%.

Regarding `COc1ccc(-c2cc(C(=O)N3N=C(c4ccc(N)cc4)CC3c3ccc(OC)cc3)c3cc(OC)ccc3n2)cc1` (stereo not given), the growth is -7.72% (active).

As to `CCN1C(=O)N(CC)C2C1NN=c1s/c(=C\c3ccc(C(F)(F)F)cc3)c(=O)n12` (stereo not given), the growth is -49.2% (active).

Consider `Cc1ccc2c(=O)cc(C(=O)Nc3sc4c(c3C(=O)NCc3cccnc3)CCCC4)oc2c1C`, for which the growth was 88.3%.

For the molecule `O=c1[nH]ccc2c(S(=O)(=O)N3CCCNCC3)cccc12`, the growth was 87.1%.

With `COC(=O)c1ccc(NC(N)=NCC(C)(C)COc2ccc(C(F)(F)F)cc2)nc1`, the growth is -49% (active).

As to `Clc1ccc(Nc2nc(Nc3ccccc3)nc(Nc3ccc(-c4cc(-c5ccc(Cl)cc5)on4)cc3)n2)cc1`, the growth was 55.3%.

Turning to `COC12CC(=O)C(C(C)=O)=C(O)C1(C)c1c(O)c(C)c(O)c(C(C)=O)c1O2` (stereo not given), the growth is 61.7%.

For `COC(=O)/C=C1\Sc2cc(F)ccc2NC1=O`, the growth was 97.7%.

In the case of `BrCCCc1n(Cc2ccc3ccccc3c2)c2ccccc2[n+]1Cc1ccc2ccccc2c1`, the growth is -54.9% (active).

Turning to `CCCN(CCC)CCC(O)c1cc2c(c3ccccc13)CCCC2` (stereo not given), the growth was 113%.

For `CN(C)c1ccc(/C=C(\C#N)c2nc3ccccc3n2C)cc1`, the growth was 1.21% (active).

Take `C[C@]12CC[C@@H]3c4ccc(O)c([N+](=O)[O-])c4CC[C@H]3[C@@H]1CC[C@@H]2NS(=O)(=O)c1ccc(C(F)(F)F)cc1`: the growth is -11.6% (active).

The values above are taken from PubChem BioAssay (NCI).
